These results are taken from PubChem BioAssay (Tox21).

Assay [1] can be described thus: qHTS assay to identify small molecule agonists of the sonic hedgehog signaling (Shh) pathway (AID 1259368; calls by dose curve;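 note: NIH/3T3-derived 3T3Gli1-Luc cells carrying a stable Gli1-driven firefly luciferase reporter; series mostly up to about 92 µM; nearly all actives have a fitted effect of over 15% in size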). A digest of the protocol: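 Luminescence was read after 30 min at room temperature with luciferase reagent. Before that, 3T3Gli1-Luc cells (NIH/3T3 clone, stable Gli1-Luc reporter; 2,000/well) were exposed to compounds for 24 hr at 37C, 5% CO2, compounds being added 4 hr post-plating.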

Assay [2] addresses Estrogen receptor beta (Homo sapiens) (UniProt Q92731). Kind of assay: qHTS assay to identify small molecule agonists of the estrogen receptor beta (ER-beta) signaling pathway (AID 1259377; active = well fitted activation curve with a large enough effect in the signal ratio in the repeat runs, not every such curve was filed as active; the % refers to the signal ratio; note: potency is the fitted concentration of half-maximal effect). A digest of the protocol:
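A UAS-controlled beta-lactamase reporter in ER-beta-UAS-bla HEK293T cells reports receptor activation. Compounds act for 16 hr at 37C in 2% charcoal-stripped serum, and a FRET substrate is read by fluorescence after 2 hours.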

Assay [3] has the same target. The experiment in a line: qHTS assay to identify small molecule antagonists of the estrogen receptor beta (ER-beta) signaling pathway (AID 1259378; active = well fitted inhibition curve with a large enough effect in the signal ratio in the repeat runs, not every such curve was filed as active; the % refers to the signal ratio). The gist of the method: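 ER-beta-UAS-bla HEK293T cells in 2% charcoal-stripped FBS medium treated with compound plus 1nM final 17-beta-estradiol for 16 hr at 37C. Beta-lactamase reporter read by FRET substrate fluorescence after 2 hours at room temperature.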
For orientation: In qHTS, concentration-response curves come from the screen itself.

Assay [4] can be described thus: qHTS assay to identify small molecule agonists of the androgen receptor (AR) signaling pathway in the presence of an antagonist - cell viability counter screen (AID 1259379).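 Note: MDA-kb2 human breast cancer cells carrying an MMTV luciferase reporter; series mostly up to about 92 µM; nearly all actives have a fitted effect of over 25% in size.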 The gist of the method:
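Cytotoxicity counter-screen run in the same wells as the nilutamide-challenged (3.0 µM final) AR agonist assay in MDA-kb2 cells. Compounds tested at 15 concentrations for 16 h, 37 °C without CO2; CellTiter-Fluor fluorescence read.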

The nature of assay [5]: qHTS assay to identify small molecule agonists of the estrogen receptor beta (ER-beta) signaling pathway - cell viability counter screen (AID 1259380). Note: nearly all actives have a fitted effect of over 30% in size. Note: potency is the fitted concentration of half-maximal effect. The gist of the method:
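Cell viability counter screen: CellTiter-Glo luminescence (30 min, room temperature) measured in the same wells as the beta-lactamase readout, after 16 hr compound exposure at 37C of ER-beta-bla HEK293T cells in 2% charcoal-stripped FBS medium.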

The target in assay [6] is Estrogen receptor (Homo sapiens) (UniProt P03372). The experiment in a line: qHTS assay to identify small molecule agonists of the estrogen receptor alpha (ER-alpha) signaling pathway in the presence of an antagonist (AID 1259383; calls by dose curve; note: top concentration of the series differs between compounds; nearly all actives have a fitted effect of over 15% in size). The gist of the method: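 Agonist-mode confirmation run in the presence of 10.0nM (final) ICI-182,780 antagonist. The reporter was ERE-driven luciferase in VM7Luc4E2 cells, grown in charcoal-stripped serum. Cells were exposed to 15-concentration compound series for 22hr, then ONE-Glo luminescence was read.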

Assay [7] in a line: qHTS assay to identify small molecule agonists of the estrogen receptor alpha (ER-alpha) signaling pathway in the presence of an antagonist - cell viability counter screen (AID 1259386). Note: series mostly up to about 92 µM; nearly all actives have a fitted effect of over 30% in size. A digest of the protocol:
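Compounds tested at 15 concentrations for 22 h at 37C alongside 10.0nM (final) ICI-182,780 antagonist, in VM7Luc4E2 cells grown in phenol red-free, charcoal-stripped medium. Viability read by CellTiter-Fluor fluorescence after 1 h reagent incubation.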

Assay [8] deals with Progesterone receptor (Homo sapiens) (UniProt P06401). The experiment in a line: qHTS assay to identify small molecule agonists of the progesterone receptor (PR) signaling pathway (AID 1346784; calls by dose curve; note: nearly all actives have a fitted effect of over 30% in size). The gist of the method:
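Agonist mode, quantitative HTS format in a HEK 293T line expressing a UAS-controlled beta-lactamase reporter; 16 hr compound exposure at 37C in 2% charcoal-stripped FBS, then LiveBLAzer B/G FRET fluorescence.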

Assay [9] has the same target. The experiment in a line: qHTS assay to identify small molecule antagonists of the progesterone receptor (PR) signaling pathway (AID 1346795; active = well fitted inhibition curve with a large enough effect in the signal ratio in the repeat runs, not every such curve was filed as active; the % refers to the signal ratio; note: potency is the fitted concentration of half-maximal effect). A digest of the protocol:
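HEK293T PR-UAS-bla reporter cells in charcoal-stripped serum (2%) received compound after a 6 hr settling period, followed by R5020 agonist at 1 nM final; 16 hr incubation preceded the FRET substrate step and fluorescence measurement.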

Assay [10] in a line: qHTS assay to identify small molecule antagonists of the progesterone receptor (PR) signaling pathway - cell viability counter screen (AID 1346798). Note: nearly all actives have a fitted effect of over 50% in size. Note: potency is the fitted concentration of half-maximal effect. A digest of the protocol:
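Same-well multiplex: after 16 hr at 37C with compound and R5020 stimulation, HEK293T cells carrying a UAS-bla reporter received LiveBLAzer substrate (2 hr RT), then CellTiter-Glo (30 min RT) for luminescent viability.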

Assay [11] is described as follows: qHTS assay to identify small molecule agonists of the progesterone receptor (PR) signaling pathway - cell viability counter screen (AID 1346799; calls by dose curve; note: nearly all actives have a fitted effect of over 45% in size; note: potency is the fitted concentration of half-maximal effect). The gist of the method: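 Counter screen for cytotoxicity: compound-treated PR-UAS-bla HEK293T cells (16 hr, 37C, 5% CO2) were assayed with CellTiter-Glo, luminescence measured after 30 min at room temperature.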
A short description of assay [12]: qHTS assay to identify small molecule antagonists of the TGF-beta/Smad signaling pathway - cell viability counter screen (AID 1346824). Note: nearly all actives have a fitted effect of over 50% in size. A digest of the protocol:
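SBE-bla HEK 293T cells, incubated overnight, then compound plus 0.25 ng/mL TGF-beta1 (stock added) for 5 hr at 37 C. Viability was read in the same wells by CellTiter-Glo luminescence after 30 min at room temperature.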

Assay [13] in a line: qHTS assay to identify small molecule agonists of the TGF-beta/Smad signaling pathway - cell viability counter screen (AID 1346829). Note: top concentration of the series differs between compounds; nearly all actives have a fitted effect of over 45% in size. The gist of the method:
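CellTiter-Glo luminescence readout; SBE-bla HEK 293T cells, overnight plating, compound 5 hr at 37 C/5% CO2, then bla substrate 2 hr RT, then CellTiter-Glo 30 min RT.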

A short description of assay [14]: qHTS assay to identify small molecule agonists of the TGF-beta/Smad signaling pathway (AID 1346859; active = well fitted activation curve with a large enough effect in the signal ratio in the repeat runs, not every such curve was filed as active; the % refers to the signal ratio; note: series mostly up to about 77 µM). A digest of the protocol:
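Smad-responsive beta-lactamase reporter cells (HEK 293T) received compounds from DMSO stocks after overnight attachment, were incubated 5 hr, then treated 2 hr with FRET substrate before dual-emission fluorescence measurement (405 nm excitation).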

For assay [15], the target named is Thyrotropin-releasing hormone receptor (Homo sapiens) (UniProt P34981). Kind of assay: qHTS assay to identify small molecule antagonists of the thyrotropin-releasing hormone receptor (TRHR) signaling pathway (AID 1346877; active = well fitted inhibition curve with a large enough effect in the repeat runs, not every such curve was filed as active; note: series mostly up to about 51 µM). The gist of the method:
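Antagonist mode: after a 5 min room-temperature compound exposure, cells were stimulated with 1 nM (final) TRH. Dye-loaded TRHR-HEK293 cells were used, and calcium-dependent fluorescence was followed for 3 min, with 15-point titrations run in triplicate.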

The nature of assay [16]: qHTS assay to identify small molecule antagonists of the estrogen receptor beta (ER-beta) signaling pathway - cell viability counter screen (AID 1259382). Note: series mostly up to about 92 µM; nearly all actives have a fitted effect of over 55% in size. The gist of the method: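 Cytotoxicity was measured in the same wells by CellTiter-Glo luminescence after 30 min at room temperature. Cells were ER-beta-bla HEK293T in charcoal-stripped serum, given compound together with 1 nM E2 and incubated 16 h at 37C.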

Assay [17] in a line: qHTS assay to identify small molecule agonists or antagonists of the thyroid stimulating hormone receptor (TSHR) signaling pathway - wild type cell line counter screen (AID 1259384; calls by dose curve). A digest of the protocol:
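Wild-type Hek293 cells, 800/well, 18 h at 37C, then compound with Ro20-1724 for 30 min RT. cAMP by HTRF (cAMP-d2/anti-cAMP cryptate), 1 h RT, fluorescence read. 15 concentrations, triplicates.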

Assay [18] addresses Thyrotropin receptor (Homo sapiens) (UniProt P16473). The experiment in a line: qHTS assay to identify small molecule antagonists of the thyroid stimulating hormone receptor (TSHR) signaling pathway (AID 1259385; calls by dose curve; note: nearly all actives have a fitted effect of over 20% in size). The gist of the method: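 TSHR-HEK293 cells (800/well) plated 18 h, then compounds with Ro20-1724 and TSH at 1.5 ng/mL final, 30 min at room temperature. cAMP quantified by HTRF (cAMP-d2/anti-cAMP-cryptate, 1 h); 15 concentrations in triplicate.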

For assay [19], the target named is Androgen receptor (Homo sapiens) (UniProt P10275). The experiment in a line: qHTS assay to identify small molecule agonists of the androgen receptor (AR) signaling pathway in the presence of an antagonist (AID 1259381; calls by dose curve; note: nearly all actives have a fitted effect of over 15% in size). The gist of the method: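 Agonist-mode confirmation run against 3.0 uM final nilutamide: compounds titrated at 15 concentrations onto MDA-kb2 MMTV-luciferase reporter cells. Luminescence measured with ONE-Glo following 16 hr incubation, 37C, 0% CO2.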

Values without a mark were called inactive. Inconclusive results are not listed. Calls of active or inactive are those of the source. Unless noted, calls come from the whole dose curve; as a rule, active = well fitted curve in the direction sought with a large enough effect in the repeat runs; inconclusive = weak or mixed curves; inactive = no such curve, though single readings can be large; an effect the other way counts as inactive or inconclusive.

Chain of Thyrotropin receptor (Homo sapiens) (P16473 whole entry, looked up): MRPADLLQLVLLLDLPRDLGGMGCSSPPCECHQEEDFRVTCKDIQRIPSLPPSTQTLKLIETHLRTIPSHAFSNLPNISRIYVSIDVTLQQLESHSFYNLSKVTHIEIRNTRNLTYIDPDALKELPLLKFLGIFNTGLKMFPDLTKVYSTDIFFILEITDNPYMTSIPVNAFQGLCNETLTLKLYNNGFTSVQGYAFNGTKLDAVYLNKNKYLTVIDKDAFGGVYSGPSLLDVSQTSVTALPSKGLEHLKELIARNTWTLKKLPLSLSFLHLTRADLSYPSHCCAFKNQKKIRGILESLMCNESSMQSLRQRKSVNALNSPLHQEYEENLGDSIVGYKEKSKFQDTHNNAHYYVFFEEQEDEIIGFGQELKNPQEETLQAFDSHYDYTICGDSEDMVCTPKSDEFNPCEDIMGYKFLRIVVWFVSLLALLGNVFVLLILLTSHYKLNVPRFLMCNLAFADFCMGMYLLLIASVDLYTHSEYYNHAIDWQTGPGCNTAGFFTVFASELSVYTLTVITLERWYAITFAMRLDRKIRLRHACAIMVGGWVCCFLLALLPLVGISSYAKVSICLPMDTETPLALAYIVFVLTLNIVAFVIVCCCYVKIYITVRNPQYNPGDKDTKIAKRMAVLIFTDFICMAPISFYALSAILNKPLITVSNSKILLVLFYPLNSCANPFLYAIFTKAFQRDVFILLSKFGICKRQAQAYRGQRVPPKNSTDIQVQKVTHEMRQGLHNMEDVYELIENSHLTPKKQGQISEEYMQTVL
Chain of Thyrotropin-releasing hormone receptor (Homo sapiens) (P34981 whole entry, looked up): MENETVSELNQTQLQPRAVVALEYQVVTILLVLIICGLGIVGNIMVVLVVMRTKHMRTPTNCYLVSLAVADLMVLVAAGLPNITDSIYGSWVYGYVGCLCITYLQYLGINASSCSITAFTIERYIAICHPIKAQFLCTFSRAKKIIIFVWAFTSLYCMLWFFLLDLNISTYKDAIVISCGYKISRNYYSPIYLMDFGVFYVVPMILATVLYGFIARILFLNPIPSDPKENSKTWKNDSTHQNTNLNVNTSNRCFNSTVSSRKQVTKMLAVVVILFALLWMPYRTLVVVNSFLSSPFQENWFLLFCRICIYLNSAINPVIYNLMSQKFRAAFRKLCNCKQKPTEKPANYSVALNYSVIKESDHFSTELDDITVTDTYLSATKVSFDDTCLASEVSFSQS
Chain of Progesterone receptor (Homo sapiens) (P06401 whole entry, looked up): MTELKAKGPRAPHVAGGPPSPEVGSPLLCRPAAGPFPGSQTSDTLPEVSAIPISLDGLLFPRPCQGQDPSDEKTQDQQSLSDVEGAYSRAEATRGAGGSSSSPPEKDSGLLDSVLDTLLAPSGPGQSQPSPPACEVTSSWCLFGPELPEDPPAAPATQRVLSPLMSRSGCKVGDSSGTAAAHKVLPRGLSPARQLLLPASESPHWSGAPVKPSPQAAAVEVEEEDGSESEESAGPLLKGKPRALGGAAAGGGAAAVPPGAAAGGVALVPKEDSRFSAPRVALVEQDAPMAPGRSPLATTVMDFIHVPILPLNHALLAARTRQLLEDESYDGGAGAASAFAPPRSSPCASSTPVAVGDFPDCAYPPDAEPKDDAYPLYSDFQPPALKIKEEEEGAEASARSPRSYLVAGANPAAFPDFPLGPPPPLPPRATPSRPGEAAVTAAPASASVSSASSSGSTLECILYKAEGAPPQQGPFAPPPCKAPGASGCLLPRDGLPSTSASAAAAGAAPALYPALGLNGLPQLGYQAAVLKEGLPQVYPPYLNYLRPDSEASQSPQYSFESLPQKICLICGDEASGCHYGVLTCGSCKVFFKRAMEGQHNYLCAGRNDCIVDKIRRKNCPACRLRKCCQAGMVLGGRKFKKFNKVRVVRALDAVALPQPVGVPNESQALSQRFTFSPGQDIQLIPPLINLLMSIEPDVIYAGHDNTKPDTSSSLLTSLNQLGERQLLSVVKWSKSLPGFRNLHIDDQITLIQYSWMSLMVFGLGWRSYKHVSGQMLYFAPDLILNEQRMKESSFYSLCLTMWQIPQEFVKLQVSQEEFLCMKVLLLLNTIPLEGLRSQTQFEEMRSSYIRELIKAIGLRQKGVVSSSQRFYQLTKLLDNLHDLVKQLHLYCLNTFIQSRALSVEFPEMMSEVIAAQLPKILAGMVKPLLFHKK
Chain of Estrogen receptor beta (Homo sapiens) (Q92731 whole entry, looked up): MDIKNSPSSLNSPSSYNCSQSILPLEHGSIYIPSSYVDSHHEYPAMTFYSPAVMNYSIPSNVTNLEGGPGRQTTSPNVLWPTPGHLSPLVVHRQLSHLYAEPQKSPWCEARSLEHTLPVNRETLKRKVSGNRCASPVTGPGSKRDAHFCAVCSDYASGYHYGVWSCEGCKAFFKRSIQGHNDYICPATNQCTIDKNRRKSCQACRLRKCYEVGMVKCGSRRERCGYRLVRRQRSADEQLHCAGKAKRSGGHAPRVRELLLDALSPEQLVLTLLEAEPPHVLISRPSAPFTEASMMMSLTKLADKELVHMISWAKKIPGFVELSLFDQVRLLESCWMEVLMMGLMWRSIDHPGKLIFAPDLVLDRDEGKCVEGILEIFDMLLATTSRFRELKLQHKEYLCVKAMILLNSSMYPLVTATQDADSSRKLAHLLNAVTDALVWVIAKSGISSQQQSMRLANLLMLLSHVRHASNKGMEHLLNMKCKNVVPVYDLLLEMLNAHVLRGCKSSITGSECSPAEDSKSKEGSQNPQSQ
Chain of Estrogen receptor (Homo sapiens) (P03372 whole entry, looked up): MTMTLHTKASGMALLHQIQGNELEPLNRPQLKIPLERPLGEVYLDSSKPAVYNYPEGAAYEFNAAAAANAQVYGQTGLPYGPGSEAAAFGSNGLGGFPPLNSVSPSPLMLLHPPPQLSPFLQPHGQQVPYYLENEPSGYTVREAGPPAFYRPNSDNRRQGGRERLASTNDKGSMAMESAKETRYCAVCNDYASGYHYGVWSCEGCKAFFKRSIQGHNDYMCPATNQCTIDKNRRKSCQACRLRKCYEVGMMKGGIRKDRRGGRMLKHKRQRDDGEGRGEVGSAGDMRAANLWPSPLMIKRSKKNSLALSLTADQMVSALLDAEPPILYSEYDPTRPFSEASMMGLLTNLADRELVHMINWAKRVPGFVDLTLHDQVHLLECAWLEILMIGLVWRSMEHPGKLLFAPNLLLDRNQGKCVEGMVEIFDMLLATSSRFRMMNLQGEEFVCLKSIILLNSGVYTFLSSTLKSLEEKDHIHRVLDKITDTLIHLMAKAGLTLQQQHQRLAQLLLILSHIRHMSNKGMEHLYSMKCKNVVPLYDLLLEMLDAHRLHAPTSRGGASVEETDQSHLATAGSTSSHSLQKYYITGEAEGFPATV
Chain of Androgen receptor (Homo sapiens) (P10275 whole entry, looked up): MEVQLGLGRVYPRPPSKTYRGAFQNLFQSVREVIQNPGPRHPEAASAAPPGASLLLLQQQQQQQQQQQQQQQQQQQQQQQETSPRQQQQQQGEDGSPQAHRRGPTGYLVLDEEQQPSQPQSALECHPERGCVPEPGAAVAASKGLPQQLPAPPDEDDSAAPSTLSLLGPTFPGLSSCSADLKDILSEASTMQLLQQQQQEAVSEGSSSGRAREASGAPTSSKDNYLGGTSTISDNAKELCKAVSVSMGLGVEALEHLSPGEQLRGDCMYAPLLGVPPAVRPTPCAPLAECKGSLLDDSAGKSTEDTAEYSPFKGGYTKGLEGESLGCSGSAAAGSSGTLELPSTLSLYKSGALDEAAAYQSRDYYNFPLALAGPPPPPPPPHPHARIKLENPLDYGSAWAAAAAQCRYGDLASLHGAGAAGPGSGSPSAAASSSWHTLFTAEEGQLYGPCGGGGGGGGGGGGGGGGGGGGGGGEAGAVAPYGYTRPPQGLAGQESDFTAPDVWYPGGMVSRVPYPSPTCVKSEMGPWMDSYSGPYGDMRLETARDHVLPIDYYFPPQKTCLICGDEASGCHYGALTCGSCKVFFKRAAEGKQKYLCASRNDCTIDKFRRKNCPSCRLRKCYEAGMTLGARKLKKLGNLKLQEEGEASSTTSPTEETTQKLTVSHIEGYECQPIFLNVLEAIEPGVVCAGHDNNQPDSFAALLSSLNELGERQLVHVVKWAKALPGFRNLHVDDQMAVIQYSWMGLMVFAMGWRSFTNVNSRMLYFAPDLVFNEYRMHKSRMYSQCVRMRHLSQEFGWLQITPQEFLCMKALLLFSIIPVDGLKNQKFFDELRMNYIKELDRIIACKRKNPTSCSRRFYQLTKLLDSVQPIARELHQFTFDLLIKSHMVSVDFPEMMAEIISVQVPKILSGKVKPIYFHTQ

For the molecule `OCC(CO)n1cnc(-c2ccc(F)cc2)c1-c1ccnc(Oc2ccccc2)n1`, the Potency entry in assay [1], in assay [2], in [3], in [4], in assay [5] and in assay [6] was “inactive” each time. Further, the Potency entry in [7], in assay [8], in assay [9], in assay [10], in [11] and in [13] was “inactive” throughout. Moreover, the Potency result in assay [14] was “inactive”. Moreover, the molecule was classed as inactive in assay [12] and in [15].

As for `CC1=CC[C@@]23C[C@@H]1C(C)(C)[C@@H]2CC[C@H]3C`, the Potency result in assay [1], in assay [2], in assay [3], in [5], in assay [16] and in assay [17] was “inactive” each time. For the same molecule, the Potency result in assay [18], in assay [7], in assay [8], in assay [9], in assay [10] and in assay [14] was “inactive” each time. For the same molecule, the result in assay [15] was inactive.

As to `C=CCOC(=O)COCCC(C)C`, the Potency result in [1], in assay [2], in assay [3], in assay [4], in assay [16] and in [6] was “inactive” throughout. Moreover, the Potency result in assay [17], in [18], in [7], in assay [8], in assay [9] and in assay [10] was “inactive” in each case. In addition, the Potency result in assay [11], in assay [13] and in assay [14] was “inactive” throughout. Moreover, the molecule was classed as inactive in assay [12] and in [15].

For `Cc1ccc(N(CC2=NCCN2)c2cccc(O)c2)cc1`, the Potency result in [1], in assay [2], in assay [3], in [4], in [5] and in assay [6] was “inactive” in each case. For the same molecule, the Potency result in assay [17], in assay [18], in assay [7], in assay [8], in [9] and in [10] was “inactive” throughout. Besides, the Potency result in [11], in assay [13] and in assay [14] was “inactive” each time. For the same molecule, in assay [12], the result was inactive.

For the molecule `CCN(CC)CCOc1ccccc1C(=O)CCc1ccccc1`, the Potency entry in [1], in assay [2], in assay [3], in assay [4], in assay [6] and in assay [17] was “inactive” throughout. In addition, the Potency result in [18], in assay [7], in assay [8], in [9], in assay [13] and in assay [14] was “inactive” in each case. For the same molecule, the Potency in assay [5] is 21.1 µM (active); in assay [10], 11.9 µM (active); in assay [11], 9.44 µM (active). In addition, the molecule was called inactive in assay [12] and in assay [15].

`C[C@@H]1C[C@H]2[C@@H]3CCC4=CC(=O)C=C[C@]4(C)[C@@]3(F)[C@@H](O)C[C@]2(C)[C@@]1(O)C(=O)COP(=O)(O)O`: the Potency entry in assay [1], in assay [2], in assay [3], in [4], in [16] and in [6] was “inactive” in each case. Further, the Potency entry in [17], in assay [18], in [7], in assay [8], in assay [10] and in assay [13] was “inactive” throughout. Also, in assay [14], the Potency result was “inactive”. Besides, the molecule was called inactive in assay [12] and in assay [15].

For the molecule `O=C(c1ccccc1)c1ccc(O)cc1`, the Potency result in assay [1], in assay [4], in assay [5], in [19], in assay [16] and in [17] was “inactive” throughout. For the same molecule, the Potency result in assay [7], in [8], in [10], in [13] and in assay [14] was “inactive” in each case. For the same molecule, the figures for the Potency in assay [2] and in [9] were 12.3 µM (active) and 43.8 µM (active), respectively. The call in assay [12] and in assay [15] was inactive.
